Pf growth 96h – P. falciparum growth inhibition at 96 hours; AID 504834; P. falciparum luciferase reporter growth, 96 h; Potency, µM (highest dose often 28.7 µM), inactives show at the top dose activity change, negative = inhibition, most hits filed as inhibitors; 6.9% of 320,000 active; also: potency is read from the fitted curve at half-maximal effect; % is scaled to controls: 0 for no effect and ±100 for the full control effect
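Parasite growth measured via integrated firefly luciferase reporter in P. falciparum. Infected erythrocytes at 2% hematocrit, 0.05% parasitemia final were treated 96 hours at 37 C under 5% CO2, and luminescence was read.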
SARS PLpro yeast – blocks SARS-CoV papain-like protease in a yeast assay; S. cerevisiae expressing SARS-CoV PLpro, growth rescue; Potency, µM (doses to about 32.9 µM), for inactives: at the highest dose activity, positive = growth rescue, most hits filed as activators; 0.19% of 330,000 active; calls by dose curve; also: potency is read from the fitted curve at half-maximal effect; 0% is about no effect; nearly all actives have a fitted effect of over 55% in size
HCV inhibitor – inhibitors of hepatitis C virus infection. Potency, µM (highest dose often 41.8 µM), without a hit: at the highest dose activity change, negative = inhibition, hits mostly inhibitors. AID 651820. 3.4% of 340,000 active. Huh7.5.1 HCVcc-Cre infection, luciferase reporter, 44 h; also: potency is read from the fitted curve at half-maximal effect; % is scaled to controls: 0 for no effect and ±100 for the full control effect
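Reporter virus HCVcc-Cre (~0.5 moi) infects cells exposed to compound; seeding density 1,000 cells/well with 4 h settling beforehand. Luminescence, 15 sec read, taken 44 h post-infection following a 15 min RT substrate incubation.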
Sm TGR inh – blocks Schistosoma mansoni thioredoxin glutathione reductase; 3% of 360,000 active; purified TGR, DTNB reduction, TNB absorbance 405 nm; Potency, µM (series often up to 114 µM), inactives show top-dose activity change, negative = inhibition, hits mostly inhibitors; Q962Y6; also: potency is read from the fitted curve at half-maximal effect; % is scaled to controls: 0 for no effect and ±100 for the full control effect; nearly all actives have a fitted effect of over 60% in size
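TGR 20 nM + NADPH 100 uM (dispensed conc.), cpd preinc 15 min RT; start with NADPH (500 uM addition) then DTNB (15 mM addition). Kinetic TNB absorbance, 405 nm filter. Four-parameter Hill fit across titration.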
HCMV inh – blocks human cytomegalovirus replication; HFF cells, HCMV-luciferase reporter, 72 h; hits give low values; activity change, negative = inhibition, % at 57.5 µM; 4.5% of 410,000 active; AID 1259415; in the data active = activity change below about -60%; inconclusive = no clear call, values can overlap the other calls; inactive = above about -39%; also: % is scaled to controls: 0 for no effect and ±100 for the full control effect
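After 16 h attachment at 37C, HFF cells received test compound and HCMV-luciferase (1 PFU/cell); reporter luminescence read 72 h later, data normalized against buffer-only and known inhibitor Salinomycin.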
Pf growth 48h – inhibits P. falciparum growth in the first generation, 48 h; 5.9% of 310,000 active; AID 504832; Potency, µM (series often up to 28.7 µM), inactives show at the top dose activity change, negative = inhibition, hits mostly inhibitors; P. falciparum luciferase growth in erythrocytes, 48 h; also: potency is read from the fitted curve at half-maximal effect; % is scaled to controls: 0 for no effect and ±100 for the full control effect
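In quantitative HTS format, infected erythrocytes bearing luciferase-reporter parasites were treated for a single generation at 37 C. Luminescence after adding detection reagent served as the growth measure.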
* marks the source's active call; other numbers are inactive results; u = inconclusive; x = no result given; + = active, no number; [ ] = remark or other dose. Sampled rows, rich in hits. Any-hit rate of the full collection: about 15%. Unless noted, calls follow the shape of the dose curve; as a rule, active = well fitted curve in the direction sought with a large enough effect; inconclusive = small, poorly fitted or top-dose-only effect, or another doubt; inactive = no such curve, though single readings can be large; an effect the other way counts as inactive or inconclusive.

SMILES	Pf growth 96h	SARS PLpro yeast	HCV inhibitor	Sm TGR inh	HCMV inh	Pf growth 48h
CN1/C(=C\C=C\C2=[N+](C)c3ccc4ccccc4c3C2(C)C)C(C)(C)c2ccccc21	0.33µM*	-31%	x	-3%	x	1.3µM*
CC(CC(=O)NCc1ccc(Cl)cc1Cl)CC1=NS(=O)(=O)c2ccccc2N1 (stereo not given)	x	x	x	-1%	14	x
CC(C)c1ccc(C2=CC(c3cccc(Cl)c3)n3c(nc4ccccc43)N2)cc1 (stereo not given)	x	x	x	-3%	-63*	x
Cc1ccc(C)[n+](CC(=O)c2ccc(-c3ccccc3)cc2)c1	-6%	-1%	-21%	x	-30	9.3µM*
N#Cc1ccc(OCc2c(-c3ccccc3)nnn2CC(=O)O)cc1	x	x	x	x	-17	x
O=C(Nc1cccc(Cl)c1)c1cc(S(=O)(=O)N2CCOCC2)cs1	18%	1%	u	-23%	17	u
CCN1CCN(c2cc(C)c3cc(NC(=O)c4cccc(Cl)c4)ccc3n2)CC1	x	x	x	12%	7	x
CCCCn1c(O)c(N=Nc2ccccn2)c2ccccc21	u	-60%	u	4%	-3	-14%
CCOc1ccc(C2=CC(c3cccc(Br)c3)n3c(nc4ccccc43)N2)cc1Cl (stereo not given)	x	x	x	u	96	x
CCCCCCc1ccc(N2C[C@H](CCCCC)[C@@H](CC(=O)NCc3ccc(OC)cc3)C2=O)cc1	u	2%	12%	-1%	72	u
COc1ccc(S(=O)(=O)N2CCN(C(=O)C3COc4ccccc4O3)CC2)cc1 (stereo not given)	u	-9%	1%	18µM*	-3	u
COc1ccc(CCNC(=O)Cn2nnc(C(=O)Nc3cccc(C)c3C)c2N)cc1OC	1.9µM*	-1%	u	1%	-17	-5%
COc1cccc(C2=NOC(C(=O)N3CCN(c4ccccc4)CC3)C2)c1OC (stereo not given)	-14%	1%	-27%	5%	-13	-14%
O=C1CC(c2ccccc2)c2cc(O)ccc2O1 (stereo not given)	10µM*	-10%	-1%	22µM*	-32	-14%
CCCCCc1ccc(OCCCC[n+]2ccccc2)c(CCCCC)c1	-2%	-17%	-27%	2%	x	0.93µM*
Cn1cc[n+](C)c1P(=S)(c1ccccc1)c1ccccc1	u	-1%	8%	0%	-10	u
CCOC(=O)c1cc(NC(=O)N(C)C2CCCCC2)c(C)nc1C	26%	0%	-5%	-6%	-20	9%
CCc1cc(Cn2nc(-c3ccccc3)cc2C(=O)NCc2cccc(Br)c2)on1	x	-33%	3.2µM*	x	u	x
Cc1ccc(S(=O)(=O)N2CCC(=O)N(CCOCc3cccc(Cl)c3)CC2)cc1	u	11%	7%[8.37 µM]	-17%	-64*	-1%
CC(=O)OC1CC(OC2C(O)CC(OC3C(O)CC(OC4CCC5(C)C(CCC6C5CC(O)C5(C)C(C7=CC(=O)OC7)CCC65O)C4)OC3C)OC2C)OC(C)C1OC1OC(CO)C(O)C(O)C1O (stereo not given)	x	x	0.56µM*	x	-100*	x
CCN(CC)c1ncnc2c1cnn2-c1cc(Cl)ccc1C	x	x	x	4%	-6	x
CCOc1ccc(NC(=S)Nc2ccc(OCc3ccccc3)cc2)cc1	-12%	-7%	13%	-4%	25	-24%
NC(=O)C(C(=O)/C=C/c1ccc(Cl)cc1)=C1SCCS1	8.3µM*	0%	u	0%	-101*	u
CC(C)(C(=O)N1CCC1(C)C(=O)NS(=O)(=O)c1cccc(Cl)c1)c1ccccc1 (stereo not given)	x	x	x	x	32	x
CCOc1ccc(CC(=O)NC2CC(=O)N(c3ccc(C)c(C)c3)C2)cc1 (stereo not given)	x	x	x	-2%	19	x
SMILES	Pf growth 96h	SARS PLpro yeast	HCV inhibitor	Sm TGR inh	HCMV inh	Pf growth 48h
O=C(CSc1nc2ccccc2c2nc(-c3ccccc3)nn12)Nc1ccc(F)cc1	x	x	x	5%	+	x
Fc1ccc(-[n+]2nc(Nc3ccccc3)sc2-c2c(Cl)cccc2Cl)cc1	u	-5%	10µM*	0%	u	u
COc1ccc(-c2nc3oc4cc(OC)ccc4c(=O)c3c(=O)n2Cc2ccco2)cc1	-3%[5.75 µM]	-41%	u	20µM*	-15	u
COc1ccc2nc(NC(=O)c3nc(S(=O)(=O)Cc4ccccc4)ncc3Cl)sc2c1	x	x	x	4%	-101*	x
Cc1ccc(/C=N/N2C(=S)SC(C)(C)C2N(O)C(=O)Nc2ccc([N+](=O)[O-])cc2)cc1 (stereo not given)	u	-2%	11µM*	-21%	5	u
C[C@@H]1O[C@H](O[C@@H]2C=C3CC[C@H]4[C@@H](CC[C@]5(C)[C@@H](c6ccc(=O)oc6)CC[C@]45O)[C@@]3(C)CC2)[C@@H](O)[C@H](O)[C@@H]1O	-21%[12.8 µM]	x	x	x	x	-8%[12.8 µM]
COc1ccc(CNC(=O)O[C@H]2CC[C@@]34CCCN3C(=O)CCC[C@H]4[C@H]2Cc2ccccc2)cc1	x	x	x	x	7	x
Cc1cccc(Nc2nnc(SCC3CCCCO3)s2)c1C (stereo not given)	12µM*	-14%	8%	-12%	-5	u
CCCCN1C(=O)/C(=C/C=C2\Oc3ccccc3N2CC)SC1=S	29%	-1%	-2%	-7%	-38	-18%
O=c1ccc(-c2nc3ccccc3n2C(CCc2ccccc2)c2nc3ccccc3[nH]2)c[nH]1 (stereo not given)	x	x	x	x	-9	x
CC1CCC2[C@@H](C)C(=O)OC3O[C@]4(C)CCC1C32OO4 (stereo not given in full)	x	x	22%	x	16	x
COc1ccc(CC(=O)N2CCC(Nc3nc4ccccc4n3Cc3ccc(F)cc3)CC2)cc1	9.3µM*	-17%	u	0%	85	4.1µM*
Clc1ccc(-c2ccn[nH]2)cc1	u	2%	6%	1%	29	149%
C=CCC[C@@H](Cc1ccc(F)cc1)C(=O)OC[C@H](Cc1c[nH]c2ccccc12)NC(=O)[C@H](CC=C)CC(=O)N(CCO)Cc1ccccc1	x	0%	u	x	12	x
CCN1C(=O)C(C(=O)Nc2ccc(OC)cc2)C2CC1(C)Oc1ccccc12 (stereo not given)	15%	-4%	-3%	3%	19	u
C=CCN(CC=C)S(=O)(=O)c1ccc(NC(=S)NC(=O)C2CC2)cc1	u	-9%	u	-26%	-34	u
CC(=O)Nc1ccc(C(=O)Nc2cccc(S(=O)(=O)N(C)c3ccccc3)c2)cc1	u	9%	u	9%	0	9.3µM*
O=C(COc1ccc(Br)cc1)Nc1ccccc1N1CCCC1	u	0%	-28%	10%	-22	-29%[5.75 µM]
O=c1ccc(-c2ccc([N+](=O)[O-])cc2)nn1-c1ccccc1	-16%	1%	-4%	-15%	22	5%
Cc1ccc(C)c(NC(=O)C2(C)CC3c4ccccc4C2c2ccccc23)c1 (stereo not given)	u	6%	7%	6%	-105*	u
CN(C)c1ccc(NC(=O)CC2NCCNC2=O)cc1 (stereo not given)	0.21µM*	x	22%	-5%	-4	12%
O=C(c1ccco1)N1CCN(CCOCCOc2cccc3ccccc23)CC1	12µM*	3%	-27%	8%	99	x
O=C1Nc2cc(S(=O)(=O)N3CCCC3)ccc2N2CCCC12 (stereo not given)	-17%	0%	4%	13µM*	28	17µM*
CC(C)N1C(=O)C(Cc2nc3ccccc3c(=O)n2-c2ccccc2)c2ccccc21 (stereo not given)	9.3µM*	1%	u	2%	-72*	9.3µM*

High-throughput results from PubChem BioAssay.
